# Anesthetic bind: binds horse apoferritin like a general anesthetic | P02791 | apoferritin/1-aminoanthracene competitive binding, fluorescence | Potency, µM (top dose mostly 77.5 µM), without a hit: at the top dose activity change, negative = displacement, actives largely listed as inhibitors | 350,000 tested, 0.074% active | AID 485281; also: % is scaled to controls: 0 for no effect and ±100 for the full control effect; nearly all actives have a fitted effect of over 20% in size
# Target sequence (P02791 2-175 limits assumed): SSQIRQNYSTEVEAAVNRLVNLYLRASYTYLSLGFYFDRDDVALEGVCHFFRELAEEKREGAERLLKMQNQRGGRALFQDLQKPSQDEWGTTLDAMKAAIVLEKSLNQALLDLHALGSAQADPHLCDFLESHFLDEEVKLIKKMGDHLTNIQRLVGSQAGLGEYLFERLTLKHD
#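 Concentration-response curves derived by four-parameter Hill fitting of normalized fluorescence, where compounds displaced 1-AMA from 10 uM horse apoferritin following a brief 10 min room-temperature incubation; propofol titration acted as positive control.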
# ATXN2 expr inh: reduces ATXN2 reporter expression in HEK-293 cells | HEK-293 ATXN2-luciferase reporter, luminescence, 24 h | Potency, µM (top dose mostly 57 µM), inactives show at the highest dose activity change, negative = inhibition, hits mostly inhibitors | 360,000 tested, 0.72% active; also: % is scaled to controls: 0 for no effect and ±100 for the full control effect; nearly all actives have a fitted effect of over 55% in size
#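 qHTS (up to 57 uM final) was run with 24 h compound exposure of reporter cells at 37 °C. Each well was multiplexed: SteadyGlo luminescence measured ATXN2-luciferase expression after a fluorogenic Gly-Phe-AFC viability readout (25 uM final).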
# HepG2 tox: counter-screen for TGF-b inhibitors: cytotoxicity in HepG2 cells. AID 588856. Potency, µM (top dose mostly 46.1 µM), without a hit: at the top dose activity change, negative = cytotoxicity, hits mostly cytotoxic. HepG2 CAGA-GFP viability, ATP luminescence, 18 h. 410,000 tested, 0.76% active
#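 HepG2 CAGA-GFP cells (1000/well, DMEM with 1% FBS) received compound, then TGF-beta at 500 pg/mL final, and were incubated 18 hours at 37 degrees C. Viability was read by CellTiter-Glo luminescence. Media-only wells were set as complete cell-killing and DMSO as no toxicity.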
# S2 tox: viability counter-screen for ATXN expression inhibitors; 400,000 tested, 0.49% active; Potency, µM (highest dose often 56.7 µM), most hits filed as cytotoxic; S2 cells (HEK-293 line with an ATXN2-luciferase reporter) viability, CellTiter-Fluor protease fluorescence, 24 h; also: nearly all actives have a fitted effect of over 40% in size
# TGFb inhibitor: inhibitors of TGF-b signaling; HepG2 CAGA-GFP TGF-b/SMAD3 reporter, GFP fluorescence, 18 h; TGF-beta stimulated, 500 pg/mL final; Potency, µM (series often up to 46.1 µM), inactives show at the top dose activity, negative = inhibition, usual class: inhibitors; 410,000 tested, 1.2% active; also: % is scaled to controls: 0 for no effect and ±100 for the full control effect; nearly all actives have a fitted effect of over 65% in size
#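 Read-out: total well GFP (ex488/em500-530) summed from mean per-cell fluorescence. Cells: HEPG2 CAGA-GFP, 1% FBS DMEM, 18 h at 37 degrees C with 500 pg/mL final TGF-beta. Unstimulated wells served as the full-inhibition control; stimulated DMSO wells = 0%.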
# * marks the source's active call; other numbers are inactive results; i = inactive; ? = inconclusive; · = no result given; ! = repeats disagree; [ ] = another dose, or the depositor's remark. The list is not random: actives were taken first. Their share in the collection is about 2.4%. Calls follow the shape of the dose curve; as a rule, active = well fitted curve in the direction sought with a large enough effect; inconclusive = small, poorly fitted or top-dose-only effect, or another doubt; inactive = no such curve, though single readings can be large; an effect the other way counts as inactive or inconclusive. Potency is read from the fitted curve at half-maximal effect.
SMILES,Anesthetic bind,ATXN2 expr inh,HepG2 tox,S2 tox,TGFb inhibitor
COc1ccc(C2=NN(C(=O)COc3ncnc4ccccc34)C(c3ccco3)C2)cc1 (stereo not given),-13%,7%,-7%,i,-13%
CC(=O)c1c(C)oc2ccc(N(C(C)=O)S(=O)(=O)c3ccc(Cl)c([N+](=O)[O-])c3)cc12,-17%,25µM*,-21%,·,7%
CCc1ccccc1S(=O)(=O)Cc1ccc(C(=O)NCCc2ccc(Cl)cc2)o1,-5%,?,-46%,·,11µM*
C/C(CC1CC(C)(C)OC1=O)=N\NC(N)=S (stereo not given),4%,-3%,4%,i,1%
COc1ccc(-c2cc(=O)c3c(O)cc(O)cc3o2)cc1,-19%[29.3 µM],116%,-57%,i,10µM*
CCCCNc1c(-c2cccc(-c3cc(C(C)=O)cs3)c2)nc2ccc(C)cn12,·,?,18µM*,16µM*,?
O=C1CC(c2ccccc2)Cc2[nH]c(=O)c(C(=O)Nc3ccc(OC(F)(F)F)cc3)cc21 (stereo not given),-4%,-3%,6%,25µM*,-7%
COc1cc(OC)cc(C2=Cc3ccccc3C(CC(C)=O)N2c2ccc(C#CC3(N)CCCCC3)cc2)c1 (stereo not given),·,?,·,28µM*,·
COc1ccccc1N1CCN(C(=O)c2cc3c(C)nc4ccccc4c3o2)CC1,?,20µM*,-20%,?,?
Cc1cc(CNC(=O)c2cnn(-c3nccc(-c4ccc5c(c4)OCO5)n3)c2C2CC2)on1,·,·,·,i,·
CCC(=O)NC(c1ccc(OC)cc1)c1c(O)ccc2ccccc12 (stereo not given),-18%,·,-17%,?,-24%
CCc1nc2cc(C(=O)N3CCCN(C=O)CC3)cc(NC(=O)c3ccccc3OC)c2n1C,·,·,·,i,·
O=C(N/N=C/c1cn(Cc2ccccc2)c2ccccc12)c1cc(O)cc(O)c1,-22%,4%,-17%,i,1%
CC(C)Oc1ccc(C(=O)Nc2nc3ccccc3[nH]2)cc1,-6%,4.5µM*,-21%,i,2%
CCOC(=O)N1CCN(C(=O)c2ccc(-c3ccccc3OC)nc2N2CCC(N3CCCC(CO)C3)CC2)CC1 (stereo not given),·,·,·,i,·
COc1ccc(C2=Nn3c(nnc3-c3cccc(OC)c3OC)SC2)c(OC)c1,-22%,·,·,·,·
CC(CN1CCN(CCOCCO)CC1)CN1c2ccccc2Sc2ccc(Cl)cc21 (stereo not given),·,·,13µM*,?,?
O=c1cc(NCc2ccccc2)[nH]c(=O)[nH]1,·,20%,-4%,i,11%
Cc1ccccc1Nc1cc(C(=O)NCCCN2CCN(c3cccc(Cl)c3)CC2)c2ccccc2n1,71%,?,-59%,?,22µM*
N#C/C(=C\c1ccc(O)c([N+](=O)[O-])c1)c1nc2ccccc2s1,?,-31%,-32%,?,13µM*
CCCCCCCCCCCCCC[N+](C)(C)Cc1ccccc1,·,35µM*,-98%,35µM*,?
O=C(NCCOc1ccccc1)c1ccc2c(c1)OCO2,2%,4.5µM*,-10%,i,-19%
COc1ccc(Nc2c(-c3cccc(OC)c3)nc3nc(C)cc(C)n23)cc1,·,13%,·,i,·
Clc1ccc(-c2cn3nc4c(nc3n2)CCCC4)cc1,60%,14µM*,-1%,·,5%
COc1ccc(-c2[nH]c(-c3ccccc3)nc2SCC(=O)Nc2ccc3c(c2)OCCO3)cc1,13%,?,-5%,?,-22%
O=C(NC(NC1CCS(=O)(=O)C1)C(=O)c1cccs1)c1ccccc1 (stereo not given),-13%,8%,6%,i,0%
COC[C@H](NC(=O)c1cnc(C)s1)C(=O)N[C@@H](COC)C(=O)N[C@@H](Cc1ccccc1)C(=O)[C@@]1(C)CO1,·,0.22µM*,·,·,·
Cc1ccc(S(=O)(=O)N2CCCc3cc(NS(=O)(=O)c4cccc(Cl)c4)ccc32)cc1,-5%,?,-16%,?,10µM*
COc1cccc(CNc2ncnc3sc(C(=O)N4CC5CCC4C5)c(C)c23)c1OC (stereo not given),·,·,·,i,·
CCOC(=O)C1=C(c2ccccc2)N=c2s/c(=C\c3ccc(O)cc3)c(=O)n2C1c1cccs1 (stereo not given),-11%,28µM*,-89%,?,?
